AMA1 RON2 block: inhibitors of Plasmodium falciparum AMA1-RON2 interaction; AlphaScreen AMA1-biotinylated RON2 peptide binding; Potency, µM (series often up to 58.2 µM), for the others: at the highest dose activity change, negative = inhibition, most hits filed as inhibitors; actives 0.2% (n = 360,000); AID 720542;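 further: 0% = vehicle wells and -100% = peptide control; nearly all actives have a fitted effect of over 45% in size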
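AMA1 (3D7) with his tag at 25 nM final met compounds first, then biotinylated RON2 peptide at 25 nM; detection used donor plus acceptor beads, 10 µg/mL apiece, read by AlphaScreen after 30 min at room temperature.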
Pf growth 96h: P. falciparum growth inhibition at 96 hours. P. falciparum luciferase reporter growth, 96 h. AID 504834. actives 6.9% (n = 320,000). Potency, µM (titrated, usually from 28.7 µM), inactives show top-dose activity change, negative = inhibition, actives largely listed as inhibitors
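Compounds incubated with erythrocytes infected by luciferase-expressing P. falciparum (2% hematocrit, 0.05% parasitemia final) for 96 hours, 37 C in 5% CO2. Growth inhibition scored as decreased luciferase luminescence.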
Pf growth 48h: P. falciparum growth inhibition at 48 hours (one generation). P. falciparum luciferase growth in erythrocytes, 48 h. Potency, µM (series often up to 28.7 µM), inactives show at the top dose activity change, negative = inhibition, most hits filed as inhibitors. actives 5.9% (n = 310,000)
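Erythrocytes infected with P. falciparum carrying an integrated firefly luciferase reporter (2% hematocrit, 0.1% parasitemia final) were exposed to compounds in RPMI 1640 with 0.5% Albumax at 37 C, 5% CO2. Growth inhibition was scored as reduced luminescence.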
AmpC no deterg: AmpC beta-lactamase inhibition without detergent; P00811; AmpC nitrocefin hydrolysis, absorbance 480 nm, 0.0001% Triton; Potency, µM (doses to about 57.1 µM), for inactives: at the top dose activity change, negative = inhibition, actives largely listed as inhibitors; actives 0.52% (n = 330,000); AID 485341;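 further: plate controls were no compound for no effect and no enzyme for full effect; nearly all actives have a fitted effect of over 20% in size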
Target sequence (P00811 whole entry, looked up): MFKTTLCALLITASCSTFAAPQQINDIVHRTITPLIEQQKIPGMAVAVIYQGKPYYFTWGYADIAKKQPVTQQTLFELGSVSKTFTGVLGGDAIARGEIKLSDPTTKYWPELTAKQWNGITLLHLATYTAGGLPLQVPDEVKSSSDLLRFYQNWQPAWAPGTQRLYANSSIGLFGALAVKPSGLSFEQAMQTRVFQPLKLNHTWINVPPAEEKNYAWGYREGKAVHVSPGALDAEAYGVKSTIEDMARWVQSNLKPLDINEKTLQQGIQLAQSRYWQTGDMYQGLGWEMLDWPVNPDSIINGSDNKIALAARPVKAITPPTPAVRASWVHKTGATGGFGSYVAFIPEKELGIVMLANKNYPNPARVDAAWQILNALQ
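20 mM phosphate pH 7.0 + 0.01% (detergent screen) or 0.0001% Triton X-100; 5.3 nM AmpC reagent; cpd preinc 15 min RT; nitrocefin (800 uM stock) to start; A480 q20 s × 4 min; Activity was normalised to no-enzyme and no-compound control wells.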
HCV inhibitor: blocks hepatitis C virus | Huh7.5.1 HCVcc-Cre infection, luciferase reporter, 44 h | Potency, µM (series often up to 41.8 µM), for the others: top-dose activity change, negative = inhibition, most hits filed as inhibitors | actives 3.4% (n = 340,000) | AID 651820
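Whole-lifecycle infectious HCVcc-Cre system; cells 1,000/well, compound then virus (~0.5 moi) added 4 h after plating, 44 h culture. Luciferase read 15 sec following 15 min substrate incubation, room temp.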
AmpC inh detg: blocks E. coli AmpC beta-lactamase in detergent assay; AID 485294; actives 0.041% (n = 370,000); Potency, µM (top dose mostly 114 µM), for inactives: at the highest dose activity change, negative = inhibition, usual class: inhibitors; P00811; AmpC hydrolysis of nitrocefin, absorbance 480 nm, 0.01% Triton;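 further: 0% = no-compound wells and -100% = no-enzyme wells; nearly all actives have a fitted effect of over 25% in size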
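20 mM phosphate pH 7.0 + 0.01% (detergent screen) or 0.0001% Triton X-100; 5.3 nM AmpC reagent; cpd preinc 15 min RT; nitrocefin (800 uM stock) to start; A480 q20 s × 4 min; Activity was normalised to no-enzyme and no-compound control wells.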
An asterisk follows results filed as active; ? = inconclusive; . = no result shown; [ ] = another dose, or the depositor's remark. The list is not random: actives were taken first. Their share in the collection is about 11%. The call rests on the fitted dose curve; in most records, active means well fitted curve in the direction sought with a large enough effect; inconclusive means small, poorly fitted or top-dose-only effect, or another doubt; inactive means no such curve, though single readings can be large; an effect the other way counts as inactive or inconclusive. Unless noted, on the % scale 0 is the no-effect control and ±100 the full control effect; potency means the concentration at half of the fitted maximal effect.

SMILES | AMA1 RON2 block | Pf growth 96h | Pf growth 48h | AmpC no deterg | HCV inhibitor | AmpC inh detg
Nc1ccccc1Oc1ncc(C(F)(F)F)cc1Cl | 6% | 53% | 5.2µM* | 79% | 8% | -2%
CN(CC(=O)Nc1ccc(Cl)c(C(F)(F)F)c1)C(=O)C1CCC1 | 1% | ? | ? | -9% | ? | -7%
NC(=O)c1ccccc1NC(=O)c1cc(S(=O)(=O)N2CCCCC2)ccc1N1CCOCC1 | 1% | 6.6µM* | 13µM* | 19% | 10% | -10%
COc1ccc(Cn2nnc(C(=O)Nc3ccc4c(c3)OCCO4)c2N)cc1Br | 0% | 12µM* | -18% | -26% | 4% | 0%
COc1cc(N(C)C)ccc1C=c1c2ccccc2n2c1cc(-c1ccccc1)[n+]2C | 13µM* | . | . | . | 10µM* | .
O=C(CN(C(=O)c1ccc(Cl)cc1)C1CCCCC1)Nc1ccc(Cl)c([N+](=O)[O-])c1 | -23% | 9.3µM* | ? | -33% | ? | -11%
CCNS(=O)(=O)c1ccc(NC(=O)c2ccc(Cn3cc(Br)cn3)o2)cc1 | 12% | 12µM* | -24% | -23% | ? | ?
Cc1cc(Oc2ccc(C(C)(C)C)cc2)nc(N2CCOCC2)n1 | 0% | 10µM* | . | -11% | 19% | -9%
COc1ccc(-n2nc3c(N4CCC(C(=O)NCCc5ccco5)CC4)nnc(C)c3c2C)cc1 | -4% | 1% | ? | 119% | ? | 1%
C/C(=N\NC(=O)c1ccccc1O)c1ccc(Br)s1 | 42% | 38% | 13µM* | -27% | -10% | ?
COC(=O)c1cc(=O)n(-c2ccccc2)c(=Nc2ccccc2)s1 | -19% | -3% | ? | -9% | ? | ?
C/C(=N\NC(=S)NCc1ccccc1)c1ccccc1F | 5% | -28% | ? | -26% | ? | 8%
NS(=O)(=O)c1ccc(CCNC(=O)C2COc3ccccc3C2)cc1 (stereo not drawn) | . | . | . | . | . | 21%
CC(C)Sc1nc(SCC(=O)O)c2c3c(sc2n1)COC(C)(C)C3 | -2% | ? | ? | -43% | 1% | 10%
Cc1ccc(CNCc2c(C(=O)O)c(C)n(Cc3ccc(C)cc3)c2C)cc1 | . | . | . | . | . | 19%
CCCN(Cc1cc2cc(C)ccc2[nH]c1=O)C(=O)c1cccc(Cl)c1 | . | . | . | . | . | 13%
C=CCn1c(SC(C)C(=O)NCc2ccc3c(c2)OCO3)nc2scc(-c3ccccc3)c2c1=O (stereo not drawn) | -3% | 6.6µM* | ? | -23% | ? | 3%
O=C1c2cccc3c(N4CCCCC4)ccc(c23)C(=O)N1c1ccccn1 | 7% | 55% | 16% | -16% | 8% | 2%
CCOCCn1ccc2c(OCC(=O)Nc3cc(OC)ccc3OC)cccc2c1=O | 14% | ? | ? | -1% | 8.9µM* | -10%
COc1ccc(OCC(O)CNC2CCCC2)cc1 (stereo not drawn) | -4% | -27% | 4% | -20% | -3% | ?
CC(=O)C(C)Oc1ccc2c3c(c(=O)oc2c1C)CCCC3 (stereo not drawn) | 21% | 8.3µM* | 9.3µM* | 24% | 10µM* | 2%
COc1c2ccoc2cc2oc(=O)ccc12 | -5% | . | . | -10% | -20% | .
c1ccc(Nc2cccc(Nc3ccccc3)n2)cc1 | -23% | -55% | . | -45% | 7.1µM* | 7%
CC(C)Cn1nc(C(=O)Nc2cccc(S(=O)(=O)N3CCCC3)c2)c2ccccc2c1=O | -4%[11.6 µM] | 9.3µM* | 12µM* | 0% | ? | 2%
COc1ccc(-c2cc(C(F)(F)F)nc(SCC(=O)N(C)Cc3ccccc3)n2)cc1 | . | . | . | . | . | 2%
CCC(=O)OC1=CN(Cc2ccccc2)S(=O)(=O)c2ccccc21 | . | . | . | . | . | -5%

Compound activity: PubChem BioAssay, National Center for Advancing Translational Sciences (NCATS)
